This is an account of results in PubChem BioAssay.

Values joined by “and” are separate entries in the source; they are usually repeats but may differ in a detail not shown here. Identical values can stand only once.

The first test in a line: blockers of cytochrome c efflux from mitochondria – biochemical, purified mitochondria (AID 1603).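 Note: mouse liver mitochondria challenged with calcium chloride; signal normalized to the plate average as 100%.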 Particulars: stronger effect = lower value.
As to `CC(=O)CCC1C2=NC(=C\C3=NC(=C(/C)C4=NC(C)(C5[N-]/C(=C\2C)C(C)(CCC(=O)NCC(C)OP(=O)(O)O[C@@H]2[C@@H](CO)OC(n6cnc7cc(C)c(C)cc76)[C@@H]2O)C5CC(N)=O)C(C)(CC(N)=O)C4CCC(N)=O)/C(C)(CC(N)=O)C3CCC(N)=O)/C1(C)C.[CH2-][C@H]1OC(n2cnc3c(N)ncnc32)[C@H](O)[C@@H]1O.[Co+2]` (stereo partly specified), the cytochrome c release ratio came out at 0.56.
`Fc1ccc(C(c2ccccc2)(c2ccccc2F)n2ccnc2)cc1` (stereo unspecified): the cytochrome c release ratio was 3.37 and 1.21.
With `CC(C)[C@@H](C)/C=C/[C@@H](C)C1CC[C@H]2/C(=C/C=C3\C[C@@H](O)CC[C@@H]3C)CCC[C@]12C` (stereo partly specified), the cytochrome c release ratio stood at 0.91.
In the case of `COc1cccc(C(=O)c2ccccc2O)c1O`, the cytochrome c release ratio worked out at 1.59.

A further test is described as follows: polyglutamine aggregate formation blockers (AID 1604). Particulars: polyglutamine-induced protein aggregation inhibition assay; stronger effect = higher value; tested at 2.5 µM.
For the molecule `CC(=O)CCC1C2=NC(=C\C3=NC(=C(/C)C4=NC(C)(C5[N-]/C(=C\2C)C(C)(CCC(=O)NCC(C)OP(=O)(O)O[C@@H]2[C@@H](CO)OC(n6cnc7cc(C)c(C)cc76)[C@@H]2O)C5CC(N)=O)C(C)(CC(N)=O)C4CCC(N)=O)/C(C)(CC(N)=O)C3CCC(N)=O)/C1(C)C.[CH2-][C@H]1OC(n2cnc3c(N)ncnc32)[C@H](O)[C@@H]1O.[Co+2]` (stereo partly specified), the inhibition of aggregation amounted to 44.4%.
Still for that read-out and setting: with `CC(C)[C@@H](C)/C=C/[C@@H](C)C1CC[C@H]2/C(=C/C=C3\C[C@@H](O)CC[C@@H]3C)CCC[C@]12C` (stereo partly specified) the figure was 83.3%; with `COc1cccc(C(=O)c2ccccc2O)c1O`, 85.8%.

Another test can be described thus: glutamate transport activators, MN-1 cells, MN-1 cell line (AID 1612).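 Note: tested at 1 µM final; 0% = mean of DMSO vehicle wells on each plate; positive means more glutamate uptake than control and negative means less.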 Particulars: MN-1 motor neuron cells, stronger effect = higher value.
As for `CC(=O)CCC1C2=NC(=C\C3=NC(=C(/C)C4=NC(C)(C5[N-]/C(=C\2C)C(C)(CCC(=O)NCC(C)OP(=O)(O)O[C@@H]2[C@@H](CO)OC(n6cnc7cc(C)c(C)cc76)[C@@H]2O)C5CC(N)=O)C(C)(CC(N)=O)C4CCC(N)=O)/C(C)(CC(N)=O)C3CCC(N)=O)/C1(C)C.[CH2-][C@H]1OC(n2cnc3c(N)ncnc32)[C@H](O)[C@@H]1O.[Co+2]` (stereo partly specified), the glutamate uptake change was determined as 14.2%.
Consider `Fc1ccc(C(c2ccccc2)(c2ccccc2F)n2ccnc2)cc1` (stereo unspecified), for which the glutamate uptake change was 5.37% and 7.94%.
For the molecule `CC(C)[C@@H](C)/C=C/[C@@H](C)C1CC[C@H]2/C(=C/C=C3\C[C@@H](O)CC[C@@H]3C)CCC[C@]12C` (stereo partly specified), the glutamate uptake change is -13.9%.
For `COc1cccc(C(=O)c2ccccc2O)c1O`, the glutamate uptake change was -9.84%.
